According to ChEMBL document CHEMBL3988442, “University of Dundee, Small-Polar-MMV Screening Library” (2021):

Each compound was assayed against T1, Arginase-2, mitochondrial (Homo sapiens) (UniProt P78540) (assay: in vitro enzyme assay to detect the production of urea directly proportional to the activity of Arginase II). Settings: 33.3 µM.
T1 sequence (whole entry): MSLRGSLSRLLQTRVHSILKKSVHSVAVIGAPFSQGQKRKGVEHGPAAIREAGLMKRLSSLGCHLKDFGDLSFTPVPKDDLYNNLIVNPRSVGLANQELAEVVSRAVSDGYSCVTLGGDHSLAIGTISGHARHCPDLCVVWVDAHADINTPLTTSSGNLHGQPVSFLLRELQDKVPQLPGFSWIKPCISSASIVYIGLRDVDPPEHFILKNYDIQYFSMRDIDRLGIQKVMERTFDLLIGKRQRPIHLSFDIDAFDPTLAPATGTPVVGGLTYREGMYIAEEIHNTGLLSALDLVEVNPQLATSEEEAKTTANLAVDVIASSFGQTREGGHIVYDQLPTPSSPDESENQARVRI
Assay type: functional
Design: scale not given: in the data most compounds retested in dose-response had high values

Compound | Percent Effect
COCCn1ccc(NC(=O)Nc2cccnc2)n1 | -7.1%
CCN(C(=O)CCCOc1ccccc1F)c1ccncc1 | -20.1%
O=C(NC1CC1)[C@@H]1CCO[C@@H]2CCN(C3CCOCC3)C[C@@H]21 | -13.8%
Cc1nc(C)n(CC2CCCN(c3ncnc4sccc34)C2)n1 (stereo not given) | 0.401%
Cc1nn(C)c(Cl)c1C1CCCN1C(=O)c1cc(Cl)c[nH]1 (stereo not given) | 2%
COc1c(C2CCCN2Cc2csc(C(C)C)n2)c(C)nn1C (stereo not given) | 4.63%
CNc1cncc(C2CCCN2Cc2ccccn2)n1 (stereo not given) | 1.62%
CC(=O)Nc1nc(C(=O)N2CCCC2Cn2cc(C)cn2)cs1 (stereo not given) | 1.47%
O=C(NCCN1CCCCCC1=O)c1ccn(-c2ccc(F)cc2)n1 | 0%
O=C(NCCCn1cccn1)N1CCCC1c1ccncc1 (stereo not given) | -1.56%
CC(C)c1nnc(NC(=O)NCc2ccnc(N(C)C)c2)s1 | 8.39%
CC(NC(=O)N(C)Cc1ccc(Cl)s1)c1ccccn1 (stereo not given) | 1.07%
CCc1nnc2n1CCN(C(=O)c1cnc3ccccc3n1)C2 | 17.2%
O=C(c1ccccc1N1CCOCC1)N1CCCC(n2cccn2)C1 (stereo not given) | -0.802%
CSc1ccc(NC(=O)Nc2ccc3c(c2)N(S(C)(=O)=O)CC3)cc1 | -93.5%
OCC1CCCN1c1cc(NCCc2c[nH]c3ccccc23)ncn1 (stereo not given) | 0%
CC1CCN(C(CNC(=O)CCn2cccn2)c2cccs2)CC1 (stereo not given) | 8.85%
CSCC[C@H](N)C(=O)NCc1cc2n(n1)CCCN(C(=O)C1CCC1)C2 | -0.442%
COC(=O)c1ccc(N2CCN(C(=O)c3ccncc3)C(C)C2)cc1 (stereo not given) | -2.66%
Cc1cccnc1NCCNC(=O)[C@H]1CNC[C@@H](C(=O)N2CCCC2)C1 | 0%
